Data: PubChem BioAssay (EPA / NIEHS)
Where a structure was tested more than once in an assay, its records may differ in their call. Active and inactive are the calls of the source. The calls were made as follows: active = hit-call score of the fitted dose curve at least 0.9, where 1 is the maximum; inactive = score below 0.9.

Read-out: Monocyte Chemoattractant Protein-1 (MCP1), CCL2 (gene 6347)
Assay: BSK_SAg_MCP1: BioMAP Diversity Plus: SAg Assay for Monocyte Chemoattractant Protein-1 (MCP1) Biomarker Activity (AID 2283090)
Settings: primary human HUVEC with PBMC; actives raise or lower the signal
Procedure: BSK_SAg is a cell-based, multiplexed-readout assay that uses umbilical vein endothelium and peripheral blood mononuclear cells, a human vascular primary cell co-culture, with measurements taken at 24 hours after chemical dosing in a 96-well plate.BSK_SAg_MCP1 is an assay component measured in the BSK_SAg assay. It measures MCP-1 antibody related to regulation of gene expression using ELISA technology.Data from the assay component BSK_SAg_MCP1 was analyzed into 1 assay endpoint. This assay endpoint, BSK_SAg_MCP1, was analyzed with bidirectional fitting relative to DMSO as the negative control and baseline of activity. Using a type of binding reporter, gain or loss-of-signal activity can be used to understand changes in the signaling as they relate to the gene CCL2. Furthermore, this assay endpoint can be referred to as a primary readout, because this assay has produced multiple assay endpoints where this one serves a signaling function. To generalize the intended target to other relatable targets, this assay endpoint is annotated to the cytokine intended target family, where the subfamily is chemotactic factor.
The levels of cell surface (or secreted, indicated by the prefix "s") biomarker endpoints were measured by ELISA. Overt cytotoxicity to cells in confluent adherent cultures (all systems other than the BT system) was assessed by measuring total protein levels using sulforhodamine B (SRB) staining in parallel cultures at the time of biomarker measurements, indicated as SRB endpoints. For proliferation assays for adherent cell types, individual cell types are cultured at sub-confluence and relative cell numbers quantified by SRB staining at time points optimized for each system (48 h: 3C and CASM3C systems; 72 h: BT and HDF3CGF systems; 96 h: SAg system). SRB was performed by staining cells with 0.1% SRB after fixation with 10% TCA and reading wells at 560 nm.Viability and proliferation of PBMC (T cells) was quantified by Alamar Blue reduction for the SAg and BT systems. For PBMC viability (referred to as PBMC Cytotoxicity within the assay endpoint names), cells were plated (75,000/well in a 96-well plate) and then chemical samples added for 1 h before addition of activators, SEB and TSST-1 (20 ng/mL final concentration each). Cells were incubated for 90 h. Then, Alamar Blue (20 uL/well) (Invitrogen, Cat DAL1100) was added for 6 h, and the plates were read with a fluorescence microplate reader at 546/580 nm (excitation/emission). For PBMC proliferation, cells were plated and activated as above but incubated for only 16 h prior to addition of Alamar Blue. Plates were read after 6 h.

SMILES	outcome	AC50
CCCCC(CC)COC(=O)c1ccc(C(=O)OCC(CC)CCCC)c(C(=O)OCC(CC)CCCC)c1 (stereo not given)	inactive	–
Nc1ccc(Cl)cc1N	–	3.7 µM (active)
[O-][Cl+]O	inactive	–
CCCCCOC(=O)c1ccccc1C(=O)OCCCCC	inactive	–
CCCCOC(=O)c1ccccc1C(=O)OCc1ccccc1	inactive	–
O=C(N[C@H](c1ccccc1)[C@@H]1CN2CCC1CC2)c1c(Cl)ccc(C(F)(F)F)c1Cl	inactive	–
O=C(O)C1C2CCC(O2)C1C(=O)O (stereo not given)	inactive	–
C=CCc1ccc2c(c1)OCO2	inactive	–
OCCOCCO	inactive	–
ClCCOCCCl	inactive	–
C[N+](C)(C)CC1CO1 (stereo not given)	inactive	–
Cc1cccc(N)c1N	inactive	–
CC(O)CCO (stereo not given)	inactive	–
CNC(=O)Oc1cccc2c1OC(C)(C)C2	inactive	–
C1=Cc2cccc3cccc1c23	inactive	–
Brc1ccc(Oc2ccccc2)cc1	inactive	–
CC(C)COC(=O)c1ccccc1C(=O)OCC(C)C	inactive	–
ClC1=C(Cl)[C@]2(Cl)[C@H]3[C@H]([C@@H]4C=C[C@H]3C4)[C@@]1(Cl)C2(Cl)Cl	–	31.3 µM (active)
Cc1ccc(N=C=O)cc1N=C=O	inactive	–
Cc1cc(N=Nc2ccccc2C)ccc1N	–	20 µM (active)

SMILES	outcome	AC50
[As]#[In]	inactive	–
CN(C)C(=O)Nc1ccc(Cl)cc1	inactive	–
COC(=O)c1ccccc1N	inactive	–
Oc1ccccc1Cl	inactive	–
CCNS(=O)(=O)C(F)(F)C(F)(F)C(F)(F)C(F)(F)C(F)(F)C(F)(F)C(F)(F)C(F)(F)F	inactive	48.7 µM (active)
CCOC(=O)[C@]1(c2ccccc2)Oc2ccccc2[C@@H]1N	–	30.1 µM (active)
O=C(Oc1ccc(Br)cc1)N1CCN2CCC1CC2	inactive	–
CC(C)N(Cc1ccccc1)C(=O)C(C)(C)C	inactive	–
CC(C)(O)c1cnn2c(-c3ccc(F)c(-c4c(F)cccc4C#N)c3)cnc2n1	inactive	–
CCCCCCCCn1sccc1=O	–	11.7 µM (active)
Oc1ccc2ccc3cccc4ccc1c2c34	–	29.5 µM (active)
OCCCl	inactive	–
CCC(C)c1ccc(O)cc1 (stereo not given)	inactive	–
CC(C)(C)OOC(=O)c1ccccc1	inactive	–
Clc1ccc(C(c2ccc(Cl)cc2)C(Cl)Cl)cc1	–	34.2 µM (active)
c1ccc(C2CO2)cc1 (stereo not given)	inactive	–
CN(C)c1ccccc1	inactive	–
CCCSC(=O)N(CCC)CCC	inactive	–
c1ccc(N=Nc2ccccc2)cc1	inactive	–
